Among all 64,000 compounds or so, about 2,200 (3.4%) were called active.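 Rule for the calls: active = calcium fluorescence response, raw or row-and-column corrected B-score, differing from the plate sample mean either way at a set confidence level, mostly lower; inactive = the rest.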 Shown is part of a subset that was picked to be rich in actives.

This experiment deals with Muscarinic acetylcholine receptor M1 (Rattus norvegicus) (UniProt P08482). Kind of experiment: antagonists of rat M1 muscarinic receptor (AID 628). As to conditions: CHO-M1 cells, Fluo-4 calcium, ACh EC80 antagonist mode; at 10 µM; stronger effect = lower value.
Sequence of Muscarinic acetylcholine receptor M1 (Rattus norvegicus) (P08482 whole entry, looked up): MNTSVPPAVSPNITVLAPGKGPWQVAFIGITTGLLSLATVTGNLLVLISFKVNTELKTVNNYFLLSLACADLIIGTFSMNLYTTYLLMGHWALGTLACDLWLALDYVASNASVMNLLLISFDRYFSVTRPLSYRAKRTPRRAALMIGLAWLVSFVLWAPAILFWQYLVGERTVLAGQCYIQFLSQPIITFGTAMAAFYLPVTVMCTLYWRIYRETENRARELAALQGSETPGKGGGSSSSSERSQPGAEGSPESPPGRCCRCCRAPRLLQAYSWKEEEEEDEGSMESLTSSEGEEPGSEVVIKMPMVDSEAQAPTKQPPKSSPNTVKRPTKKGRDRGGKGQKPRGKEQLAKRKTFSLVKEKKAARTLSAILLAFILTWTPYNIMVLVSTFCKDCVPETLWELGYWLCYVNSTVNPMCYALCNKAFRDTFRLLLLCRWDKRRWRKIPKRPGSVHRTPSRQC
With `CC1Cc2nc(SCC(=O)Nc3ccccc3F)n(C)c(=O)c2S1` (stereo not given), the B-score is -0.851 (inactive).

Turning to `C=CCOC(=O)C1=C(C)OC(N)=C(C#N)C1c1ccc(F)cc1` (stereo not given), the B-score is 0.263 (inactive).

For `c1ccc(CCN2CN=C(Nc3nc4ccccc4o3)NC2)cc1`, the B-score was 0.0039 (inactive).

As for `C=CCn1c2ccccc2c2nnc(SC(CC)C(=O)Nc3nc(C)c(C(=O)OCC)s3)nc21` (stereo not given), the B-score is 0.9 (inactive).

On to `O=C(NCCCN1CCCCCC1)C1CC(=O)N(C2CCCC2)C1` (stereo not given), for which the B-score was -2.1 (active).

As to `O=C(CCN1C(=O)COc2ccccc21)NCCCN1CCN(c2ccc(F)cc2)CC1`, the B-score is -2.15 (active).

With `O=C(OCc1ccccc1F)c1ccc2c(c1)OCCO2`, the B-score is 0.0701 (inactive).

`Cc1cccn2c(=O)c3cc(C#N)c(=NC(=O)c4cccnc4)n(CC4CCCO4)c3nc12` (stereo not given): the B-score is -1.9 (active).

For `CCCCCn1c(SCCC(C)C)nc2c1c(=O)[nH]c(=O)n2C`, the B-score is -0.348 (inactive).

In the case of `COC(=O)Cc1cc(=O)n(-c2nc3ccccc3s2)[nH]1`, the B-score was 0.181 (inactive).

As for `Cn1c(=NC(=O)CSCC(=O)N2CCOCC2)sc2ccccc21`, the B-score was 0.949 (inactive).

With `O=C(c1cn(-c2ccccc2)nc1-c1cccnc1)N1CCCCC1`, the B-score is 0.615 (inactive).

With `COc1ccc(S(=O)(=O)Nc2ccc(S(=O)(=O)N3CCCCC3)cc2)cc1OC`, the B-score was 0.8 (inactive).

For the compound `CCS(=O)(=O)n1nc(-c2ccc(OC)cc2)nc1SC`, the B-score was 0.364 (inactive).

`Cc1ccc(-n2ncc3c(N4CCN(c5ccc(F)cc5)CC4)ncnc32)c(C)c1`: the B-score is -0.0379 (inactive).

In the case of `COC(=O)c1cc(OC)c(OC)cc1NC(=O)C1CCCO1` (stereo not given), the B-score was -0.418 (inactive).

Consider `COc1ccc(N2CCN(CCNC(=O)CCN3C(=O)COc4ccccc43)CC2)cc1`, for which the B-score was 1.04 (inactive).

As for `CCN1CCCC1CNc1ncnc2c1[nH]c1ccc(F)cc12` (stereo not given), the B-score is 0.215 (inactive).

Turning to `CC(=O)OC(C(=O)NC1CCCCC1)c1ccccc1` (stereo not given), the B-score is 0.565 (inactive).

On to `CCCc1[nH]nc2c1C(c1ccc(Br)s1)C(C#N)=C(N)O2` (stereo not given), for which the B-score is 0.255 (inactive).

Take `O=C(c1ccccc1)N1CCN(C(=O)N2CCCCC2)CC1`: the B-score was -0.168 (inactive).

As for `COc1ccc(C2C(C#N)=C(N)Oc3cc(N)ccc32)cc1OC` (stereo not given), the B-score was 0.645 (inactive).

In the case of `N#Cc1ccc(OCCN2C(=O)NC3(CCSC3)C2=O)cc1` (stereo not given), the B-score was 0.213 (inactive).

Turning to `COC(=O)Nc1ccc(S(=O)(=O)N(C)CC(F)(F)C(F)F)cc1`, the B-score was 0.467 (inactive).

For `CCOC(=O)CSc1nc2sc3c(c2c(=O)[nH]1)CC(C)(C)OC3`, the B-score is 1.04 (inactive).

In the case of `CCOC(=O)CSc1nnc(NC(=O)c2cccc(S(=O)(=O)N3CCCCC3)c2)s1`, the B-score was -1.2 (inactive).

On to `CCCCOC(=O)Nc1nccs1`, for which the B-score is 0.0324 (inactive).

Consider `CCOC(=O)CSc1nnc(NC(=O)c2cccc(S(=O)(=O)N3CCCC3)c2)s1`, for which the B-score was 0.563 (inactive).

With `Cc1ccnc(SCCn2c(N(C)Cc3ccccc3)nc3c2c(=O)n(C)c(=O)n3C)n1`, the B-score was 0.589 (inactive).

For the compound `Cc1ccc(C)c(N(CC(=O)NCc2ccco2)C(=O)CCC(=O)Nc2ccccn2)c1`, the B-score was 0.211 (inactive).

As for `O=C(CCCn1c(=O)[nH]c2cc(Cl)ccc2c1=O)NCCN1CCN(c2ccccc2)CC1`, the B-score is 12.4 (active).

Consider `CC1(C)CN=C(N2CCN(c3ncnc4sc5c(c34)CCCC5)CC2)S1`, for which the B-score is -3.91 (active).

With `COc1ccc(-c2noc(CN(C)S(=O)(=O)c3ccc(C)cc3)n2)cc1`, the B-score was -3.11 (active).

Consider `COc1ccc(C(=O)N(CCN2CCOCC2)CC(=O)NC2CCCC2)cc1OC`, for which the B-score was -1.81 (inactive).

Turning to `Cn1c(C(=O)NCCCN2CCN(c3cccc(Cl)c3)CC2)cc2c(=O)n(C)c3ccccc3c21`, the B-score was -1.91 (inactive).

As to `Cc1ccc(S(=O)(=O)Nc2ccccc2CNc2c(C)n(C)n(-c3ccccc3)c2=O)cc1`, the B-score was 0.193 (inactive).

As to `Cn1c(=O)[nH]c(=O)c2c1nc(CN1CCN(c3ccccc3F)CC1)n2CCc1ccccc1`, the B-score was -0.0585 (inactive).

As to `COc1ccc(-c2noc(COc3ccc(Cl)c(C)c3)n2)cc1`, the B-score is -0.385 (inactive).

In the case of `CCn1c(=N)c(C(=O)NCCCOC)cc2c(=O)n3cccc(C)c3nc21`, the B-score was -0.808 (inactive).

On to `Cc1cccn2c(=O)c3cc(C(=O)N4COCC4(C)C)n(C)c3nc12`, for which the B-score was -0.585 (inactive).

Turning to `O=C(CN1CCOCC1)Nc1c2c(nc3c1CCC3)CCC2`, the B-score was -0.251 (inactive).

As to `O=C(CN(c1ccc2c(c1)OCCO2)S(=O)(=O)c1ccccc1)Nc1ccc2c(c1)OCO2`, the B-score is 0.461 (inactive).

On to `O=C(Nc1cccc(F)c1)c1ccc(S(=O)(=O)N2CCCC2)cc1`, for which the B-score is -0.622 (inactive).

`COc1ccccc1N(CC(=O)N1CCCCC1)S(=O)(=O)c1ccccc1`: the B-score was -0.874 (inactive).

With `COc1ccc(N2C(=O)c3cccc4cccc(c34)C2=O)nn1`, the B-score was 0.203 (inactive).

Regarding `O=C(C(NS(=O)(=O)c1cccc2nsnc12)c1ccccc1)N1CCN(c2ccccn2)CC1` (stereo not given), the B-score is -4.43 (active).

In the case of `C=CCn1c(=N)n(CC(O)COc2ccc(OC)cc2)c2ccccc21` (stereo not given), the B-score is 0.0139 (inactive).

As to `O=C(CN1CCN(c2ccc(F)cc2)CC1)Nc1cccc(C(F)(F)F)c1`, the B-score was -1.83 (inactive).

With `CC1CCC(NS(=O)(=O)c2ccc3c(c2)n(C)c(=O)c(=O)n3C)CC1` (stereo not given), the B-score was -0.853 (inactive).

As to `CCC(=O)c1ccc(OCC(O)CN2C(=O)NC(C)(C)C2=O)cc1` (stereo not given), the B-score is 0.82 (active).

Consider `Cn1c(=O)[nH]c(=O)c2c1nc(N1CCN(CCO)CC1)n2CCSc1nc2ccccc2s1`, for which the B-score was -0.514 (inactive).

`N#Cc1c(NC(=O)CCCN2C(=O)c3ccccc3C2=O)oc(-c2ccccc2)c1-c1ccccc1`: the B-score is 2.29 (active).

For the compound `CCOC(=O)N1CCN(S(=O)(=O)c2cc(Br)cc3c2N(C(=O)C2CC2)CC3)CC1`, the B-score was -2.88 (active).

On to `Cn1c(C(=O)NCCCN2CCCCC2)cc2sccc21`, for which the B-score was -1.16 (inactive).

As for `O=C(CCCN1C(=O)CSc2ncccc21)N1CCN(c2cccc(C(F)(F)F)c2)CC1`, the B-score was -3.46 (active).

`CCc1c(C)sc(NC(=O)c2ccc(Br)o2)c1C(=O)OC`: the B-score was -0.053 (inactive).

On to `Cc1ccc(Nc2nc(CSc3nnnn3-c3ccccc3)cc(=O)[nH]2)cc1`, for which the B-score is -0.208 (inactive).

On to `CC1CCc2c(sc3c2C2=NS(=O)(=O)CCN2C=N3)C1` (stereo not given), for which the B-score was -0.133 (inactive).

As to `CC(C[N+](C)(C)C)OC(N)=O` (stereo not given), the B-score was -15 (active).

Regarding `CCCCN(CC)C(=O)CN(C)S(=O)(=O)c1cccc2nsnc12`, the B-score was -0.0458 (inactive).

Regarding `COc1ccc(NC(C)=O)cc1NC(=O)CN1CCN(C2c3ccccc3-c3ccccc32)CC1`, the B-score is 0.0245 (inactive).

Regarding `Cc1noc(C)c1CSc1nnc2ccc3ccccc3n12`, the B-score is 0.103 (inactive).

Take `OC(COc1cccc(OCC(O)CN2CCCC2)c1)CN1CCCC1` (stereo not given): the B-score was -0.0676 (inactive).

For the compound `Cc1cc(NC(=O)COc2ccc(Cl)cc2Cl)n(CCC#N)n1`, the B-score was -0.163 (inactive).

Regarding `COc1cc2cc(CN(CCN3CCCC3)C(=O)Nc3ccccc3Cl)c(=O)[nH]c2cc1OC`, the B-score is -0.424 (inactive).

For `Cc1nc2c(-c3ccc(F)cc3)c(C)nn2c(C)c1CCC(=O)N1CCN(c2ccccn2)CC1`, the B-score was -2.78 (active).

`COC(=O)C(NC(C)=O)(Nc1nc2c(s1)CCCC2)C(F)(F)F` (stereo not given): the B-score was 0.181 (inactive).

`COC(=O)NC1(C(F)(F)F)NC(=O)N(C2CCCCC2)C1=O` (stereo not given): the B-score is -0.0429 (inactive).

Take `C=CCNC(=O)c1cc(-c2ccccc2O)on1`: the B-score was -0.349 (inactive).

As for `CCCc1[nH]nc2c1C(c1ccc(OC)c(Cn3nc(C)c(Br)c3C)c1)C(C#N)=C(N)O2` (stereo not given), the B-score was -0.527 (inactive).

In the case of `Cn1nc(-c2ccc(Cl)cc2)c2cc(C(=O)NCc3ccco3)sc21`, the B-score is 0.443 (inactive).

As for `COc1ccccc1OCCC(=O)OCC(=O)NC(=O)NC(C)(C)C`, the B-score is -0.989 (inactive).

`Cc1ccc(-c2noc(CCC(N)=O)n2)cc1`: the B-score is 0.182 (inactive).

Turning to `O=C(CS(=O)(=O)c1cn(Cc2ccc(Cl)cc2)c2ccccc12)N1CCOCC1`, the B-score is 0.274 (inactive).

Turning to `O=C1NC(Nc2nc3ccccc3s2)(C(F)(F)F)C(=O)N1C1CCCCC1` (stereo not given), the B-score is -3.66 (active).

Regarding `COCCCNC(=O)Cn1cc(C(=O)C2CC2)c2ccccc21`, the B-score is 1.18 (inactive).

`O=C(CN1CCN(C2CCCCC2)CC1)Nc1ccccc1N1CCCCC1`: the B-score was -0.00297 (inactive).

Turning to `COc1cc(-n2c(C)nc3cc(C(=O)NCc4ccco4)ccc32)cc(OC)c1OC`, the B-score was -0.0298 (inactive).

Regarding `COC(=O)Nc1c(C)n(C)n(-c2ccccc2)c1=O`, the B-score is -0.678 (inactive).

Regarding `O=C(CC(NCCN1CCOCC1)C(=O)O)Nc1cccc(Cl)c1` (stereo not given), the B-score is -0.31 (inactive).

As to `CCOC(=O)Cn1c2c(c(-c3ccccc3OC)cc1=O)CCCC2`, the B-score was -0.0571 (inactive).

For `Cc1cc2c(cc1C)NC(c1ccccn1)C1=C(CC(C)(C)CC1=O)N2` (stereo not given), the B-score was 2.52 (active).

Take `Cc1ccc(NC(=O)CN(C)S(=O)(=O)c2cnc[nH]2)cc1C`: the B-score is 0.0747 (inactive).

Consider `O=C(NCCCNC(=O)NC1CCCCC1)NC1CCCCC1`, for which the B-score is 0.589 (inactive).

Consider `CC(NC(=O)COc1ccccc1)C(=O)NC1=NCCS1` (stereo not given), for which the B-score was -0.755 (inactive).

For the compound `O=c1ccc2cc(S(=O)(=O)N3CCN(c4ccccc4)CC3)ccc2o1`, the B-score was 3.23 (active).

Turning to `CC(=O)Oc1cc2c(C(=O)NCCN3CCOCC3)c(C)oc2c2ccccc12`, the B-score was -0.671 (inactive).

Consider `O=C(Nc1cccnc1)c1ccc2c(c1)OCO2`, for which the B-score was -0.335 (inactive).

In the case of `COC(=O)c1ccc(NC(=O)CN(c2ccc(C)cc2)S(=O)(=O)c2c(C)n[nH]c2C)cc1`, the B-score is -1.39 (active).

For the compound `CCOc1ccccc1C1CC(c2ccccc2)Nc2nc(N)nn21` (stereo not given), the B-score was 0.59 (inactive).

Regarding `CCCCN=C(N)/C(C(=O)OCC)=C(\O)c1ccc(OC)cc1`, the B-score is 0.0185 (inactive).

In the case of `CCOc1cc(C(=S)N2CCOCC2)ccc1O`, the B-score was -0.148 (inactive).

On to `COc1cc(C2C(C(=O)Nc3ccc(F)cc3)=C(C)Nc3nc(CCCO)nn32)cc(OC)c1OC` (stereo not given), for which the B-score was 0.464 (inactive).

On to `Cc1ccc(-c2noc(CCC(=O)Nc3ccccc3N3CCN(C)CC3)n2)cc1`, for which the B-score was -3.17 (active).

On to `CCOC(=O)c1cccc(NC(=O)C2CCCN(S(=O)(=O)c3cnc[nH]3)C2)c1` (stereo not given), for which the B-score is 0.994 (inactive).

For the origin of these results see PubChem BioAssay AID628 (Vanderbilt High Throughput Screening Facility, 2007).
